Assay results taken from PubChem BioAssay (Tox21).
Records with an inconclusive call do not appear. The source made the active and inactive calls. Unless noted, calls come from the whole dose curve.

What was measured:
[1] = qHTS assay to identify small molecule agonists of the sonic hedgehog signaling (Shh) pathway (AID 1259368); note: nearly all actives have a fitted effect of over 15% in size; note: potency is the fitted concentration of half-maximal effect
How it was run: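 3T3Gli1-Luc (NIH/3T3 clone, stable Gli1-Luc); 4 hr pre-incubation, then cpd in DMSO 24 hr, 37 C/5% CO2; luciferase reagent 30 min RT; luminescence.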

[2] = qHTS assay to identify small molecule antagonists of the sonic hedgehog signaling (Shh) pathway (AID 1259369); note: nearly all actives have a fitted effect of over 45% in size; note: potency is the fitted concentration of half-maximal effect
How it was run: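 3T3Gli1-Luc, conditioned-medium-stimulated, 24hr cpd, 37C/5% CO2; Gli1-driven firefly Luc luminescence after 30min RT with luciferase reagent. Cells plated 4hr before cpd.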

[3] = qHTS assay to identify small molecule agonists of the androgen receptor (AR) signaling pathway in the presence of an antagonist - cell viability counter screen (AID 1259379; active = well fitted curve in the direction sought with a large enough effect in the repeat runs; an effect the other way counts as inactive or inconclusive;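 note: MDA-kb2 human breast cancer cells carrying an MMTV luciferase reporter; series mostly up to about 92 µM; nearly all actives have a fitted effect of over 25% in size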)
How it was run: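 Cells: MDA-kb2 (MMTV-luc, AR and GR elements), 3,000/well, 5 hr settle. Added: nilutamide 3.0uM final, then compounds (15 conc.). Incubation: 16 hr, 37C, no CO2. Read-out: CellTiter-Fluor, 1 hr, fluorescence.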

[4] = qHTS assay to identify small molecule antagonists of the estrogen receptor beta (ER-beta) signaling pathway - cell viability counter screen (AID 1259382; active = well fitted curve in the direction sought with a large enough effect in the repeat runs; an effect the other way counts as inactive or inconclusive; note: nearly all actives have a fitted effect of over 55% in size; note: potency is the fitted concentration of half-maximal effect)
How it was run: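 Cells: ER-beta-UAS-bla HEK293T, 2,000/well, 2% CS-FBS, 6 hr settle. Cpd + E2 (1nM final), 16 hr, 37C/5% CO2. Bla FRET substrate 2 hr RT, then CellTiter-Glo 30 min RT, luminescence.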

[5] = target: Estrogen receptor (Homo sapiens) (UniProt P03372); assay: qHTS assay to identify small molecule agonists of the estrogen receptor alpha (ER-alpha) signaling pathway in the presence of an antagonist (AID 1259383); note: top concentration of the series differs between compounds; nearly all actives have a fitted effect of over 15% in size
Estrogen receptor (Homo sapiens), sequence (P03372 whole entry, looked up): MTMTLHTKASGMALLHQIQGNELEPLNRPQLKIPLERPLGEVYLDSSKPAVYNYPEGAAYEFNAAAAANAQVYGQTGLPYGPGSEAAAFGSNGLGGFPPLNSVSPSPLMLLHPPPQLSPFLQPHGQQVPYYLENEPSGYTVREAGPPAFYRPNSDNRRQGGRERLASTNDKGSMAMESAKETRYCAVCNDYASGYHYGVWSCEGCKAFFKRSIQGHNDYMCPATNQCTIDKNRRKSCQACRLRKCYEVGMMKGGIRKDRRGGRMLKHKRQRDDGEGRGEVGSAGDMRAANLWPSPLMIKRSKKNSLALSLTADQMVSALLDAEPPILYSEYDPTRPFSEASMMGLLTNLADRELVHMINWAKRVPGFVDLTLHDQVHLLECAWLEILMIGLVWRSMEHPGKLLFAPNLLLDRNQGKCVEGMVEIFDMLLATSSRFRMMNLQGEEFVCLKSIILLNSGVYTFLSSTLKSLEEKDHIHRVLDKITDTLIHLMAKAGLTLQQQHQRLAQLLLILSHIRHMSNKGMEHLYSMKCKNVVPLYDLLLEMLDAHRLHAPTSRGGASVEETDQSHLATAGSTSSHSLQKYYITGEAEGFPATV
How it was run: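 VM7Luc4E2, endog. ER-alpha + 4×ERE-luc; charcoal-stripped FBS, phenol red-free, 5 d; 24hr plating; +10.0nM ICI-182,780 (final); cpds 15 conc, 22hr, 37C/5% CO2; ONE-Glo luminescence.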

[6] = qHTS assay to identify small molecule agonists or antagonists of the thyroid stimulating hormone receptor (TSHR) signaling pathway - wild type cell line counter screen (AID 1259384)
How it was run: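 Wild-type Hek293 cells, 800/well, 18 h at 37C, then compound with Ro20-1724 for 30 min RT. cAMP by HTRF (cAMP-d2/anti-cAMP cryptate), 1 h RT, fluorescence read. 15 concentrations, triplicates.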

[7] = target: Thyrotropin receptor (Homo sapiens) (UniProt P16473); assay: qHTS assay to identify small molecule antagonists of the thyroid stimulating hormone receptor (TSHR) signaling pathway (AID 1259385); note: nearly all actives have a fitted effect of over 20% in size; note: potency is the fitted concentration of half-maximal effect
Thyrotropin receptor (Homo sapiens), sequence (P16473 whole entry, looked up): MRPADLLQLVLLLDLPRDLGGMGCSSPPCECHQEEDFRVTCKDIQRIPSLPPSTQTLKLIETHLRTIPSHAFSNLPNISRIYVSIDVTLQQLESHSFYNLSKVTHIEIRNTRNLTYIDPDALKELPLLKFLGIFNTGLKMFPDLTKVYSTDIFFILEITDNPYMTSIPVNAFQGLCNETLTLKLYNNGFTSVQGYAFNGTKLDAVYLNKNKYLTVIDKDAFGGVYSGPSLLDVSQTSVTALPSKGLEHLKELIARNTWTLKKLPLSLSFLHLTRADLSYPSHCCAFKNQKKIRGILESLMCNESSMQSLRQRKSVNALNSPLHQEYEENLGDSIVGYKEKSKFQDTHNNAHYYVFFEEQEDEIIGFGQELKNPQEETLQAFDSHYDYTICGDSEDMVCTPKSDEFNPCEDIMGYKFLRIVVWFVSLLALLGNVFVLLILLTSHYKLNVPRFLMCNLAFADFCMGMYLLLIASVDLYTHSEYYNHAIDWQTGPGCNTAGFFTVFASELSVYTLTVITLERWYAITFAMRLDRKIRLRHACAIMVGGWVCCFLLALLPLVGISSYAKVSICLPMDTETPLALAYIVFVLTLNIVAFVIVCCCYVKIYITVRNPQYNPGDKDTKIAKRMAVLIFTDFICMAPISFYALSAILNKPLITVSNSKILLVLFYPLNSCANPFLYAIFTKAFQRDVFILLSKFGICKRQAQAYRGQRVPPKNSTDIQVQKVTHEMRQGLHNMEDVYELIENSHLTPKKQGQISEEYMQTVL
How it was run: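 TSHR-HEK293 cells (800/well) plated 18 h, then compounds with Ro20-1724 and TSH at 1.5 ng/mL final, 30 min at room temperature. cAMP quantified by HTRF (cAMP-d2/anti-cAMP-cryptate, 1 h); 15 concentrations in triplicate.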

[8] = target: Progesterone receptor (Homo sapiens) (UniProt P06401); assay: qHTS assay to identify small molecule agonists of the progesterone receptor (PR) signaling pathway (AID 1346784); note: nearly all actives have a fitted effect of over 30% in size
Progesterone receptor (Homo sapiens), sequence (P06401 whole entry, looked up): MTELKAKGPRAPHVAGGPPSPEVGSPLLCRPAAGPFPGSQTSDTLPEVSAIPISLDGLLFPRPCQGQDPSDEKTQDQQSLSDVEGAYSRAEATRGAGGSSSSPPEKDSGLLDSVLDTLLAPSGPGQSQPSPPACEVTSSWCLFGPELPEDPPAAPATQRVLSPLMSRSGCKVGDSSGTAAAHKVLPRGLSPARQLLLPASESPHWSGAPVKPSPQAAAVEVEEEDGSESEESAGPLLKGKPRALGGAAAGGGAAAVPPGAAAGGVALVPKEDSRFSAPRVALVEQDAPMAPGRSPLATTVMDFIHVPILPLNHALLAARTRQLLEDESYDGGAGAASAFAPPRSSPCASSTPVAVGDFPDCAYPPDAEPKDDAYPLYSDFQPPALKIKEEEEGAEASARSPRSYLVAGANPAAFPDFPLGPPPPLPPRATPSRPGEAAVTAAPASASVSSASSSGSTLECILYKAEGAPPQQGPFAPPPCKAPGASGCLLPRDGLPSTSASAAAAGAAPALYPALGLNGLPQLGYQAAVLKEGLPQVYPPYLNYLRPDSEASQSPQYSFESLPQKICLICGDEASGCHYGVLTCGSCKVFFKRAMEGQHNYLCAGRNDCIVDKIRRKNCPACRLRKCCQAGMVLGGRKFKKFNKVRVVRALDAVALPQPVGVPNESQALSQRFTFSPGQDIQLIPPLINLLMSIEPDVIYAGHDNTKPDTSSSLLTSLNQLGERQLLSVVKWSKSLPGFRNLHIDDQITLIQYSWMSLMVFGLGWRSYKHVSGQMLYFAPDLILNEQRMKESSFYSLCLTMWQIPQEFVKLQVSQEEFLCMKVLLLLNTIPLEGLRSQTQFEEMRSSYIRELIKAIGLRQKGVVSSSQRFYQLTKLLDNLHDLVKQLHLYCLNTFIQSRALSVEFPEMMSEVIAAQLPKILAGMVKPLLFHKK
How it was run: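 Reporter assay, GripTite PR-UAS-bla HEK 293T cells: 16 hr exposure to DMSO-dissolved compounds at 37C, 5% CO2, in steroid-depleted (2% charcoal-stripped FBS) medium; beta-lactamase measured by FRET fluorescence.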

[9] = qHTS assay to identify small molecule antagonists of the progesterone receptor (PR) signaling pathway - cell viability counter screen (AID 1346798; active = well fitted curve in the direction sought with a large enough effect in the repeat runs; an effect the other way counts as inactive or inconclusive; note: nearly all actives have a fitted effect of over 50% in size; note: potency is the fitted concentration of half-maximal effect)
How it was run: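 In the same plates used for the beta-lactamase readout, cell viability of compound- and R5020-treated PR-UAS-bla HEK293T cells (16 hr, 37C) was assessed by CellTiter-Glo luminescence.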

[10] = qHTS assay to identify small molecule agonists of the progesterone receptor (PR) signaling pathway - cell viability counter screen (AID 1346799); note: nearly all actives have a fitted effect of over 45% in size; note: potency is the fitted concentration of half-maximal effect
How it was run: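 Multiplexed viability read: CellTiter-Glo luminescence, 30 min RT, following LiveBLAzer FRET measurement on PR-UAS-bla HEK293T cells exposed to compounds 16 hr.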

[11] = qHTS assay to identify small molecule antagonists of the TGF-beta/Smad signaling pathway - cell viability counter screen (AID 1346824; active = well fitted curve in the direction sought with a large enough effect in the repeat runs; an effect the other way counts as inactive or inconclusive; note: nearly all actives have a fitted effect of over 50% in size)
How it was run: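 SBE-bla HEK 293T cells, incubated overnight, then compound plus 0.25 ng/mL TGF-beta1 (stock added) for 5 hr at 37 C. Viability was read in the same wells by CellTiter-Glo luminescence after 30 min at room temperature.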

[12] = qHTS assay to identify small molecule agonists of the TGF-beta/Smad signaling pathway - cell viability counter screen (AID 1346829; active = well fitted curve in the direction sought with a large enough effect in the repeat runs; an effect the other way counts as inactive or inconclusive; note: top concentration of the series differs between compounds; nearly all actives have a fitted effect of over 45% in size)
How it was run: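 After overnight seating at 37 C and 5% CO2, reporter cells got compounds for 5 hr and FRET substrate for 2 hr; cell viability then came from CellTiter-Glo luminescence.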

[13] = qHTS assay to identify small molecule agonists of the TGF-beta/Smad signaling pathway (AID 1346859; active = well fitted activation curve with a large enough effect in the signal ratio in the repeat runs, not every such curve was filed as active; the % refers to the signal ratio; note: series mostly up to about 77 µM)
How it was run: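 Screening used HEK 293T SBE-bla cells at 4,000/well. Test agents: 5 hr, 37 C. Detection: FRET substrate, 2 hr RT, then excitation 405 nm with emissions at 460 and 530 nm.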

[14] = target: Thyrotropin-releasing hormone receptor (Homo sapiens) (UniProt P34981); assay: qHTS assay to identify small molecule antagonists of the thyrotropin-releasing hormone receptor (TRHR) signaling pathway (AID 1346877; active = well fitted inhibition curve with a large enough effect in the repeat runs, not every such curve was filed as active; note: series mostly up to about 51 µM)
Thyrotropin-releasing hormone receptor (Homo sapiens), sequence (P34981 whole entry, looked up): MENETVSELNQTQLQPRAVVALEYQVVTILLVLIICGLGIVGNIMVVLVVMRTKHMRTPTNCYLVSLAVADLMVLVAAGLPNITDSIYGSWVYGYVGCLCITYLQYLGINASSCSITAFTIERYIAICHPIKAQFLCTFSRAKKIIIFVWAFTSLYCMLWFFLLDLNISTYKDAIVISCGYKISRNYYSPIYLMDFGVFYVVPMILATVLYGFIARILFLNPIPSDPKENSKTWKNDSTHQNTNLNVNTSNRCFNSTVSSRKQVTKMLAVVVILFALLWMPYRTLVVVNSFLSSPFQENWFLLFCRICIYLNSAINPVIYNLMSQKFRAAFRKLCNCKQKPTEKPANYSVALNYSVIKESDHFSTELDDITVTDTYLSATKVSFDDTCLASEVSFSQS
How it was run: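 Intracellular calcium fluorescence, read kinetically every second over 3 min, reports TRH-evoked signalling in HEK293 cells carrying TRHR. Test compounds were added 5 min ahead of a 1 nM TRH challenge.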

[15] = target: Estrogen receptor beta (Homo sapiens) (UniProt Q92731); assay: qHTS assay to identify small molecule agonists of the estrogen receptor beta (ER-beta) signaling pathway (AID 1259377; active = well fitted activation curve with a large enough effect in the signal ratio in the repeat runs, not every such curve was filed as active; the % refers to the signal ratio)
Estrogen receptor beta (Homo sapiens), sequence (Q92731 whole entry, looked up): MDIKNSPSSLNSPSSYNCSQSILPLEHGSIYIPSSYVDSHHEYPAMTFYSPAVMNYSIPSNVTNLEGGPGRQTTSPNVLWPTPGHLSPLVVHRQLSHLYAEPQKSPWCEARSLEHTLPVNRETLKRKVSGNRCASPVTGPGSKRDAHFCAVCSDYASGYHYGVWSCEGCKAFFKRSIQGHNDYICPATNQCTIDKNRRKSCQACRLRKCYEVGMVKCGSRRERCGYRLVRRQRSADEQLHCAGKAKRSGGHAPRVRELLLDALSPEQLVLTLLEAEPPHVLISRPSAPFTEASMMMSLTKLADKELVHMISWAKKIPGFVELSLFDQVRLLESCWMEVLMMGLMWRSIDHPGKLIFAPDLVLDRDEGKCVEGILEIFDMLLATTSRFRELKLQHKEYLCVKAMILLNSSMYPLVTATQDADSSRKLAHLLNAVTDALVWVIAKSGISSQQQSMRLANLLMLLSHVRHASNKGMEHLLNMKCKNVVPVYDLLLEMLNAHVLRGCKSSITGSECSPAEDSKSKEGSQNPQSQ
How it was run: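 Reporter cells (HEK293T, ER-beta-UAS-bla) receive compounds or DMSO after a 6 hr pre-incubation. They then incubate 16 hr at 37C/5% CO2, and fluorescence from LiveBLAzer B/G substrate is measured after 2 hours at room temperature.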

[16] = target: Estrogen receptor beta (Homo sapiens) (UniProt Q92731); assay: qHTS assay to identify small molecule antagonists of the estrogen receptor beta (ER-beta) signaling pathway (AID 1259378; active = well fitted inhibition curve with a large enough effect in the signal ratio in the repeat runs, not every such curve was filed as active; the % refers to the signal ratio)
How it was run: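 ER-beta-UAS-bla HEK293T cells in 2% charcoal-stripped FBS medium treated with compound plus 1nM final 17-beta-estradiol for 16 hr at 37C. Beta-lactamase reporter read by FRET substrate fluorescence after 2 hours at room temperature.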

[17] = qHTS assay to identify small molecule agonists of the estrogen receptor beta (ER-beta) signaling pathway - cell viability counter screen (AID 1259380; active = well fitted curve in the direction sought with a large enough effect in the repeat runs; an effect the other way counts as inactive or inconclusive; note: nearly all actives have a fitted effect of over 30% in size; note: potency is the fitted concentration of half-maximal effect)
How it was run: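 HEK293T ER-beta-UAS-bla; 2% CS-FBS; 6 hr pre-plate, 16 hr cpd at 37C/5% CO2; LiveBLAzer read first, then CellTiter-Glo 30 min RT, luminescence.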

[18] = target: Androgen receptor (Homo sapiens) (UniProt P10275); assay: qHTS assay to identify small molecule agonists of the androgen receptor (AR) signaling pathway in the presence of an antagonist (AID 1259381); note: nearly all actives have a fitted effect of over 15% in size
Androgen receptor (Homo sapiens), sequence (P10275 whole entry, looked up): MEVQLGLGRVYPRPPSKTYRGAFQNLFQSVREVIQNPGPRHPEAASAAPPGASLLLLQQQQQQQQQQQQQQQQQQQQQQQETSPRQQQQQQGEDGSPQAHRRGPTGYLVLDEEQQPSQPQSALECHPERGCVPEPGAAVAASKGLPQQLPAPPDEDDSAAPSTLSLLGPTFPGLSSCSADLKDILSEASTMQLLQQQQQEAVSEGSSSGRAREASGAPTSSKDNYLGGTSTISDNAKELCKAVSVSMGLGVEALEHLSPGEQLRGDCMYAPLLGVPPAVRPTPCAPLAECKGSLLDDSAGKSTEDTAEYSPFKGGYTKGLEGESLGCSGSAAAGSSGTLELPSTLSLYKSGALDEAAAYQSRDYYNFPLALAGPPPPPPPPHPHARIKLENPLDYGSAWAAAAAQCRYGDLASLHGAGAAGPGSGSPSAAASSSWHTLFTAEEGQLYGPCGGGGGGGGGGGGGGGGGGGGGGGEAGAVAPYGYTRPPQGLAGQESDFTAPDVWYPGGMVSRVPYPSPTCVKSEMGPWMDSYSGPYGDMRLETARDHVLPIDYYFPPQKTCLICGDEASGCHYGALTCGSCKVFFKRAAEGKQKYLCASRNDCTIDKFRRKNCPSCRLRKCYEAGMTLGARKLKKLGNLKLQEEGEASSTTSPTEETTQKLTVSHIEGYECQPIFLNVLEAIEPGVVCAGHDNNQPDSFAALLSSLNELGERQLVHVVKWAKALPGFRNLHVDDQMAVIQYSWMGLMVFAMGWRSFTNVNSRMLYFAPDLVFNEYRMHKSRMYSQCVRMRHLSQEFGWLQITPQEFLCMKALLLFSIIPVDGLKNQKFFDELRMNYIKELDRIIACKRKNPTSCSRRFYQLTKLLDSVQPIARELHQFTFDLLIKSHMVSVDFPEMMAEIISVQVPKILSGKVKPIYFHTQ
How it was run: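 MDA-kb2 cells, 3,000/well, rested 5hr at 37C/0% CO2 → nilutamide 3.0uM final or buffer → compounds, 15 conc. → 16hr at 37C → ONE-Glo, 30min RT → luminescence.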

[19] = target: Progesterone receptor (Homo sapiens) (UniProt P06401); assay: qHTS assay to identify small molecule antagonists of the progesterone receptor (PR) signaling pathway (AID 1346795; active = well fitted inhibition curve with a large enough effect in the signal ratio in the repeat runs, not every such curve was filed as active; the % refers to the signal ratio; note: potency is the fitted concentration of half-maximal effect)
How it was run: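 Stimulus R5020 at 1 nM final; cells HEK293T PR-UAS-bla; medium with 2% charcoal-stripped FBS; compound exposure 16 hr at 37C, 5% CO2; detection by FRET beta-lactamase substrate, 2 hr, room temperature.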

[20] = qHTS assay to identify small molecule agonists of the estrogen receptor alpha (ER-alpha) signaling pathway in the presence of an antagonist - cell viability counter screen (AID 1259386; active = well fitted curve in the direction sought with a large enough effect in the repeat runs; an effect the other way counts as inactive or inconclusive;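 note: cells exposed to compounds for 22 h at 37 °C before the viability read; nearly all actives have a fitted effect of over 30% in size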; note: potency is the fitted concentration of half-maximal effect)
How it was run: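 VM7Luc4E2, stripped-serum pre-culture 5 d; 24hr plating; +ICI-182,780 10.0nM final; cpds 15 conc, 22hr, 37C/5% CO2; CellTiter-Fluor added at 21hr, fluorescence 1hr later.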

Measured: Potency

C1C[C@@H]2[C@H]3CC[C@H](C3)[C@@H]2C1
not listed: [15] | [16] | [17] | [18] | [19] | [20]
inactive: all other assays above

C1COC1
not listed: [2] | [12] | [20]
inactive: all other assays above

CC/C=C1/OC(=O)c2ccccc21
not listed: [2] | [5] | [6] | [7] | [10]
inactive: all other assays above

Brc1cc2ccccc2c2ccccc12
inactive: [1] | [2] | [5] | [8] | [9] | [11] | [12] | [13] | [14]
active: [17] 30.9 µM

COc1cc(C(=O)NC2CCN(C)CC2)ccc1Nc1ncc2c(n1)N(C1CCCC1)CC(F)(F)C(=O)N2C
active: [2] 0.112 µM | [17] 22.3 µM | [7] 11.2 µM
inactive: [1] | [18] | [5] | [8] | [14]

O=C1c2ccccc2C(=O)N1CCc1noc(-c2ccc(CN3CCCCCC3)s2)n1
active: [2] 22.3 µM | [17] 3.15 µM
inactive: [1] | [5] | [8] | [9] | [10] | [11] | [12] | [14]

CCn1cc(C(=O)O)c(=O)c2cc(F)c(N3CCNCC3)cc21
not listed: [2] | [11] | [18]
inactive: all other assays above

c1ccc2sc(SN(C3CCCCC3)C3CCCCC3)nc2c1
not listed: [2] | [14] | [18] | [19]
inactive: all other assays above

CN1CCCC(n2nc(Cc3ccc(Cl)cc3)c3ccccc3c2=O)CC1 (configuration not stated)
active: [2] 2.66 µM | [17] 26.6 µM | [7] 26.6 µM | [20] 11.9 µM | [9] 26.6 µM | [10] 13.3 µM
inactive: [1] | [5] | [6] | [8] | [11] | [12] | [13] | [14]

C/C=C/C=C/C=O
not listed: [2] | [4] | [6] | [7] | [8] | [19]
inactive: all other assays above

O=C(OCC(O)CO)c1ccccc1Nc1ccnc2cc(Cl)ccc12 (configuration not stated)
inactive: [1] | [3] | [18] | [5] | [20] | [8] | [11] | [12] | [13] | [14]
active: [2] 7.5 µM | [19] 21.1 µM

CC(=O)Nc1ccc(C)cc1C
not listed: [5] | [7] | [14] | [15] | [16] | [17] | [18] | [20]
inactive: all other assays above

CCC=CC#N
active: [1] 29.7 µM
not listed: [2] | [11] | [18] | [19]
inactive: all other assays above

CCCCCCCCC(CCCCCC)C(=O)O (configuration not stated)
active: [17] 8.63 µM
inactive: [1] | [2] | [3] | [6] | [7] | [8] | [11] | [12] | [13] | [14]

CCCCCC#CC(=O)OC
not listed: [8] | [14] | [15] | [16] | [17] | [18] | [19]
inactive: all other assays above

CCC(=O)C1CC(C(C)C)CC=C1C (configuration not stated)
not listed: [2] | [6] | [7] | [12] | [14] | [19] | [20]
inactive: all other assays above

CC(=O)NC1(c2cccc(F)c2)CCN(CC[C@@]2(c3ccc(Cl)c(Cl)c3)CN(c3ccccc3)C(=O)CO2)CC1
inactive: [1] | [5] | [6] | [7] | [20] | [12] | [14]
active: [2] 24.4 µM | [17] 24.4 µM | [4] 21.7 µM | [19] 48.7 µM | [9] 38.7 µM | [10] 21.7 µM

O=[N+]([O-])c1ccc(Nc2ccc(Nc3ccccc3)c(S(=O)(=O)O)c2)c([N+](=O)[O-])c1
active: [20] 54.5 µM
not listed: [3] | [5] | [7] | [8] | [11] | [15] | [16] | [18]
inactive: all other assays above
